# KAT2A inh = qHTS Assay for Inhibitors of GCN5L2 | Histone acetyltransferase KAT2A (Homo sapiens), Q92830 | GCN5L2 HAT assay, ThioGlo1 CoA-SH fluorescence | Potency, µM (doses to about 58.9 µM), inactives show top-dose activity change, negative = inhibition, most hits filed as inhibitors | 390,000 tested, 0.21% active; also: potency is read from the fitted curve at half-maximal effect; % is scaled to controls: 0 for no effect and ±100 for the full control effect
#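 qHTS, 1536-well. 20nM enzyme, pH 7.5 HEPES/EDTA/Tween-20 buffer; 15 min compound preinc., RT. Start: 75uM H3(1-25), 70uM AcCoA, 50uM ThioGlo1. Read Ex340/Em540 at t=0 (autofluorescence flag) and t=20 min.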
# PI5P4Ka inh = qHTS for Inhibitors of phosphatidylinositol 5-phosphate 4-kinase (PI5P4K); Phosphatidylinositol 5-phosphate 4-kinase type-2 alpha (Homo sapiens), P48426; max response, %; PI5P4Kalpha enzyme, ADP-Glo luminescence, 60 min; active compounds read low; AID 652105, 2013; 330,000 tested, 1.2% active; active = max response of -50% or lower; inconclusive = between -30% and -50%; inactive = -30% or higher; also: value at the top dose of about 77 µM; % is scaled to controls: 0 for no effect and ±100 for the full control effect
#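 Enzyme plus substrate dispensed, test compounds pinned in, then ATP (5 microM final) added. After 60 min at RT, ADP-Glo reagent 1 for 45 min and reagent 2 for 30 min preceded luminescence imaging.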
# PLK1 PBD block = qHTS for Inhibitors of PLK1-PDB (polo-like kinase 1 - polo-box domain): Primary Screen. Serine/threonine-protein kinase PLK1 (Homo sapiens), P53350. Plk1 PBD binding of FITC phosphopeptide, fluorescence polarization. Potency, µM, for the others: max response, negative = inhibition, usual class: inhibitors. 360,000 tested, 2.8% active. AID 720504, 2013; also: potency is read from the fitted curve at half-maximal effect; series mostly up to about 57 µM; % is scaled to controls: 0 for no effect and ±100 for the full control effect; nearly all actives have a fitted effect of over 65% in size
# HP1b binding inh = HTS for Inhibitors of HP1-beta Chromodomain Interactions with Methylated Histone Tails | Chromobox protein homolog 1 (Homo sapiens), P83916 | AlphaScreen HP1-beta / biotin-H3K9me3 peptide binding | Potency, µM (doses to about 114 µM), without a hit: top-dose activity change, negative = inhibition, hits mostly inhibitors | 390,000 tested, 0.56% active | AID 540317, 2011; also: potency is read from the fitted curve at half-maximal effect; nearly all actives have a fitted effect of over 70% in size
#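 AlphaScreen: HP1-beta (50 nM) preformed 30 min with biotin-H3(1-18)K9me3 peptide (50 nM) in PBS pH 7.4, 0.01% Tween-20. Compound added for 30 min at RT, then streptavidin donor/nickel chelate acceptor beads (10 ug/mL) for 30 min.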
# JMJD2A Tudor = qHTS Assay for Inhibitors of JMJD2A-Tudor Domain | Potency, µM (doses to about 114 µM), for inactives: top-dose activity change, negative = inhibition, most hits filed as inhibitors | 390,000 tested, 4.4% active | Lysine-specific demethylase 4A (Homo sapiens), O75164 | AlphaScreen JMJD2A-Tudor / H3K4me3 peptide binding; also: potency is read from the fitted curve at half-maximal effect; % is scaled to controls: 0 for no effect and ±100 for the full control effect; nearly all actives have a fitted effect of over 50% in size
# Target sequence (O75164 whole entry, looked up, the tested form may be a part): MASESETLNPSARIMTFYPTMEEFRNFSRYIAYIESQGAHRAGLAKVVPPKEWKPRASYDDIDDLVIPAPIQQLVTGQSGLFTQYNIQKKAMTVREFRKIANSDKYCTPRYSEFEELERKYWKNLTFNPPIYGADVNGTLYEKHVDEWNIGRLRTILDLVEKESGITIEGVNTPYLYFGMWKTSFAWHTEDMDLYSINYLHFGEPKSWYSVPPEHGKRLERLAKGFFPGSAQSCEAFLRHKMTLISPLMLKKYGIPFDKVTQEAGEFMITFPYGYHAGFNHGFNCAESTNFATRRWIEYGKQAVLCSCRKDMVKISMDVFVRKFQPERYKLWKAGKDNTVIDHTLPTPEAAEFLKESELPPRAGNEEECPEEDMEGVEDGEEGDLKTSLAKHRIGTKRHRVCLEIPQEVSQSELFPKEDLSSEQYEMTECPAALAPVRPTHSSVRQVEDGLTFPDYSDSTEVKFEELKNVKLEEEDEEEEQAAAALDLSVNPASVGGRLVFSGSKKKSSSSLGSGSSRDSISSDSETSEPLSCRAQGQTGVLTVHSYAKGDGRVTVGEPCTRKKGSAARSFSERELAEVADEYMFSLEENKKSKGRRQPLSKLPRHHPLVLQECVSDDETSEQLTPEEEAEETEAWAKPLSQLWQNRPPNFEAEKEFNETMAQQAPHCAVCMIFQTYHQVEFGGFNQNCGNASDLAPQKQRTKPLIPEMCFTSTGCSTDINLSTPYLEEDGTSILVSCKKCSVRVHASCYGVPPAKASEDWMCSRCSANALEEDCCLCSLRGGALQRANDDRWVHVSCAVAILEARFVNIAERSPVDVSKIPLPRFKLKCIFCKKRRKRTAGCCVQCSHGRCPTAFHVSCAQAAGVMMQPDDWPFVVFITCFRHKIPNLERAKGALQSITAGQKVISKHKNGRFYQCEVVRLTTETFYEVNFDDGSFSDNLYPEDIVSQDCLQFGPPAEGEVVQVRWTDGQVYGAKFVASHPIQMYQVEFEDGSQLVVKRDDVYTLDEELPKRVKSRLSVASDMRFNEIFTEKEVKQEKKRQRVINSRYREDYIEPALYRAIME
# BAZ2B block = qHTS Assay for Inhibitors of BAZ2B; Bromodomain adjacent to zinc finger domain protein 2B (Homo sapiens), Q9UIF8; AlphaScreen BAZ2B-H3K14Ac peptide displacement; AID 504333, 2011; 360,000 tested, 4.4% active; Potency, µM (titrated, usually from 114 µM), for inactives: at the highest dose activity change, negative = inhibition, most hits filed as inhibitors; also: potency is read from the fitted curve at half-maximal effect; % is scaled to controls: 0 for no effect and ±100 for the full control effect; nearly all actives have a fitted effect of over 60% in size
#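 Protein-peptide AlphaScreen: BAZ2B 50 nM, b-H3K14Ac 50 nM, 1x PBS pH 7.4 + 0.01% Tween-20. Preincubation 30 min RT; cpd 30 min RT (top 110 uM); beads 20 min RT, light-protected.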
# Starred values were filed as active, the others as inactive; ? = inconclusive; . = no result given; [ ] = another dose, or the depositor's remark. Compounds with a hit are over-represented: about 7% of the library has one in this group of screens. Unless noted, calls follow the shape of the dose curve; as a rule, active = well fitted curve in the direction sought with a large enough effect; inconclusive = small, poorly fitted or top-dose-only effect, or another doubt; inactive = no such curve, though single readings can be large; an effect the other way counts as inactive or inconclusive.
SMILES,KAT2A inh,PI5P4Ka inh,PLK1 PBD block,HP1b binding inh,JMJD2A Tudor,BAZ2B block
CCN(CC)c1ccc(S(=O)(=O)N2CCOCC2)cc1NC(=O)CN1C(=O)NC2(CCC(C)CC2)C1=O (stereo unspecified),-1.6%,-1.3,-1.9%,30.2%,-12.8%,2.4%
COc1ccccc1Nc1c2c(nc3ccc(NC(=O)c4ccc(N(C)C)cc4)cc13)CCCC2,-19.8%,.,.,-21.8%,15.8µM*,3.98µM*
COc1cc(/C=C2\C(=N)N3N=C(S(C)(=O)=O)SC3=NC2=O)cc(OC)c1OCCOc1ccccc1C,-25.1%,?,29.9µM*,?,79.4µM*,56.2µM*
N#Cc1cc2c(nc1SCc1ccccc1)CCC2,0.8%,.,-14.8%,18.5%,-6.6%,0.9%
CCn1nc(C(=O)Nc2ccccc2N2CCCC2)c2ccccc2c1=O,-20.9%,7.6,-2.0%,?,35.5µM*,39.8µM*
CC1CN(C2=NC(=O)/C(=C3/C(=O)N(Cc4ccc(F)cc4)c4ccccc43)S2)CC(C)O1 (stereo unspecified),-6.4%,-3.4,?,?,-32.9%,?
C=CCNC(=O)c1cc(Cl)cc(Cl)c1,-3.1%,0.4,29.9µM*,-6.5%,44.7µM*,-3.8%
CCC(=O)N1CCC1(C)C(=O)Nc1ccc(F)cc1 (stereo unspecified),.,8.4,-4.1%,.,.,.
CCOC(=O)c1c(C)[nH]c(C)c1S(=O)(=O)N(C)CC(=O)Nc1cccc(C)n1,-3.7%,-0.1,0.1%,7.7%[57 µM],-17.1%,22.0%
Cc1cc(=O)n2nc(N3CCCC3C(=O)Nc3cccc(Cl)c3C)sc2n1 (stereo unspecified),-1.0%,-11.3,0.8%,37.9%,-4.8%,-28.0%
CCCCc1ccc(-n2nc3cc(C)c(NC(=O)Cc4ccccc4)cc3n2)cc1,14.1%,.,.,9.8%,50.1µM*,?
Cc1c(C(=O)N(C)C)sc2c1c(=O)n(-c1ccc(Cl)cc1)c(=O)n2CC(=O)C(C)(C)C,-5.5%,.,.,16.2%,-22.0%,-1.0%
CS(=O)(=O)N1CCCC(C(=O)Nc2ccc(F)c(F)c2)C1 (stereo unspecified),-6.5%,3.2,5.7%,53.1%,3.7%,-10.1%
Cc1nc2ccccc2c(=O)n1/N=C/c1ccccc1O,-11.9%,-0.2,-4.0%,36.4%,-12.0%,-6.7%
CCOC(=O)c1cnc(SC2CCc3ccccc3C2=O)nc1N (stereo unspecified),-0.7%,1.3,26.7µM*,-11.4%,-19.8%[57.1 µM],-2.6%
COC(=O)C1=C(C(=O)OC)[C@@H]2N(C)c3ccc(OC)cc3[C@@]23C[C@@H](C(=O)OC)N(C(=O)NCCBr)C3=N1,.,1.2,-8.5%,-4.6%,?,.
CCOC(=O)Cc1[nH]nc2c1C(c1ccsc1)C(C#N)=C(N)O2 (stereo unspecified),-2.7%,-21.6,-29.3%,43.9%,-9.9%,-4.1%
CC(SCc1cn2cc(Cl)ccc2n1)C(=O)O (stereo unspecified),-6.5%,0.0,-9.6%,-0.4%,50.1µM*,-24.2%
CSCCC1C(C#N)=C(N)Oc2n[nH]c(-c3cccs3)c21 (stereo unspecified),-5.0%,-64.6*,-27.4%,16.4%,?,-13.5%
Cc1n[nH]c(=S)n(/N=C/c2ccccn2)c1=O,1.5%,-7.5,-3.7%,-0.9%,2.82µM*,?
CCc1cc(C(=O)Nc2nc(-c3ccccn3)cs2)sc1C,0.0%,?,?,27.6%,?,70.8µM*
Cc1ccc(C(c2c(C)nn(-c3ccccc3)c2N)c2c(C)nn(-c3ccccc3)c2N)cc1,1.2%,6.9,-5.1%,?,?,?
CCCCN(CC)CCCNC(=O)C1CCN(c2nc3ccc(CC)cc3s2)CC1,-2.7%,.,.,14.4%,-16.4%,-1.5%
O=C(Nc1ccc(S(=O)(=O)Nc2ncccn2)cc1)c1ccc(F)c(S(=O)(=O)N2CCOCC2)c1,-0.8%,-15.5,29.9µM*,9.9%,?,-1.2%
Fc1ccc(CN2CCN(c3ncnc4scc(-c5ccccc5)c34)CC2)cc1,-15.0%,4.1,2.3%,21.8%,?,-10.2%
SMILES,KAT2A inh,PI5P4Ka inh,PLK1 PBD block,HP1b binding inh,JMJD2A Tudor,BAZ2B block
Fc1ccc(-c2csc3ncnc(Nc4ccc(N5CCOCC5)cc4)c23)cc1,-10.3%,.,-11.2%,-24.3%,?,39.8µM*
COC(=O)c1ccc(COC(=O)CNS(=O)(=O)c2ccccc2)cc1,?,-1.3,4.2%,23.7%,-7.2%,1.8%
Cc1[nH]c2ccc(-c3n[nH]c(=S)n3-c3ccc(Br)cc3)cc2c1C,-2.1%,-13.9,?,30.3%,-17.0%,?
COc1ccc(OC)c(S(=O)(=O)NCc2ccccn2)c1,-0.7%,1.2,-12.4%,-6.6%,-10.5%,-0.4%
CC(=O)Nc1ccc(SCC(=O)Nc2ccc3c(c2)OCCO3)cc1,-2.4%,0.9,11.9µM*,4.6%,-19.3%,.
Cc1ccc2oc(C(=O)N(Cc3ccc(N(C)C)cc3)C3CCS(=O)(=O)C3)c(C)c2c1 (stereo unspecified),?,-0.5,-2.0%,?,20µM*,11.2µM*
CC(=O)C1=C(O)C(=O)N(Cc2cccnc2)C1c1ccc(Cl)cc1Cl (stereo unspecified),-10.6%,.,-6.7%,15.4%,-19.9%,15.0%
O=C1/C(=C\c2cccnc2)Sc2ccccc21,-3.4%,-17.0,23.8µM*,-8.4%,79.4µM*,-30.4%
Cc1cc(C(=O)N2CCc3c([nH]c4ccccc34)C2c2c(F)cccc2Cl)no1 (stereo unspecified),-5.4%,-3.5,-9.2%,-5.7%,?,-34.5%
Cc1c(CN(C)CCc2ccccc2)c(=O)n(-c2ccccc2)n1C,-1.8%,.,-4.1%,?,3.55µM*,?
C[C@@H]1C(NC(=O)c2ccccc2)CC2CC1C2(C)C (stereo partly specified),-15.9%,2.6,-11.4%,32.5%,-2.7%,14.3%
O=C(c1ccccc1)N1CCN(Cc2ccccc2Br)CC1,-4.4%,-0.6,-3.3%,?,5.01µM*,50.1µM*
Cc1ccc(-c2nnc(Cc3ccc([N+](=O)[O-])cc3)o2)cc1,-1.0%,1.0,-7.1%,4.7%,-25.3%,-27.0%
CCCn1cnc2cc(NCc3cccs3)ccc21,-2.7%,0.8,-2.3%,-1.3%,?,?
O=C(CCCNC(=O)c1ccc(Cl)cc1)Nc1ncccc1O,-0.1%,-2.4,-12.5%,21.5%,-17.6%,?
CCN(CC(=O)Nc1ccc(NC(C)=O)cc1)C(=O)c1ccc(S(=O)(=O)N2CCCC2)cc1,.,4.1,-7.8%,31.8%,-5.7%,.

# Screening results deposited in PubChem by National Center for Advancing Translational Sciences (NCATS).
